Assay results taken from the supplement of paper PMC4709259.
Structures can show the parent of a compound that is named as a salt. ± gives the standard deviation.

Tests used:
[1] = test system: Jurkat; assay: mean cell size (FSC-A) relative to DMSO control (fraction of control); higher = larger cells; settings: 48 h
Method in brief: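 Jurkat cells at 600 cells/µl were incubated for 1 h and then treated for 48h with the Enzo Screen-Well FDA Approved Drug Library v2.0 at 25µM, with DMSO at 0.9% (v/v) final. Compounds that reduced counts below 20% of controls were retested in 10-fold dilutions down to 25nM. Cell count and mean cell size, taken as forward scatter area, were measured by flow cytometry relative to solvent-only controls. Each plate carried 6-12 controls, and values are means of 3 biological replicates.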

[2] = test system: Jurkat; assay: cell count relative to DMSO control (fraction of control); higher = more cells (less growth inhibition); settings: 48 h

| Structure (SMILES) | mean cell size [1] | cell count [2] |
| --- | --- | --- |
| Cc1c(-c2ccccc2)oc2c(C(=O)OCCN3CCCCC3)cccc2c1=O [Flavoxate·HCl] (concentration: 25 µM) | 1.01 ± 0.057 | 1.01 ± 0.062 |
| CNC(=O)c1cc(Oc2ccc(NC(=O)Nc3ccc(Cl)c(C(F)(F)F)c3)cc2)ccn1 [Sorafenib Tosylate] (concentration: 2.5 µM) | 0.919 ± 0.022 | 0.999 ± 0.032 |
| N[C@@H](CC(=O)N1CCn2c(nnc2C(F)(F)F)C1)Cc1cc(F)c(F)cc1F [Sitagliptin Phosphate] (concentration: 25 µM) | 0.999 ± 0.021 | 0.554 ± 0.18 |
| CCCC1O[C@@H]2C[C@H]3[C@@H]4CCC5=CC(=O)C=C[C@]5(C)[C@H]4[C@@H](O)C[C@]3(C)[C@]2(C(=O)CO)O1 (some centres not stated) [Budesonide] (concentration: 25 µM) | 0.945 ± 0.037 | 0.799 ± 0.046 |
| CCCOc1ccc(C(=O)OCCN(CC)CC)cc1N [Proparacaine·HCl] (concentration: 25 µM) | 1.06 ± 0.046 | 1.07 ± 0.05 |
| C[C@@H](O)[C@H]1C(=O)N2C(C(=O)O)=C(SCCNC=N)C[C@H]12 [Imipenem] (concentration: 25 µM) | 0.883 ± 0.063 | 0.344 ± 0.13 |
| CCC(C)n1ncn(-c2ccc(N3CCN(c4ccc(OCC5COC(Cn6cncn6)(c6ccc(Cl)cc6Cl)O5)cc4)CC3)cc2)c1=O (configuration not stated) [Itraconazole] (concentration: 25 µM) | 1.11 ± 0.071 | 0.323 ± 0.026 |
| Nc1nc(Cl)nc2c1ncn2[C@@H]1O[C@H](CO)[C@@H](O)[C@@H]1F [Clofarabine] (concentration: 25 nM) | 1.18 ± 0.048 | 0.26 ± 0.073 |
| COc1ccccc1Oc1c(NS(=O)(=O)c2ccc(C(C)(C)C)cc2)nc(-c2ncccn2)nc1OCCO [Bosentan] (concentration: 25 µM) | 0.975 ± 0.018 | 0.675 ± 0.068 |
| Nc1ncn([C@@H]2O[C@H](CO)[C@@H](O)[C@H]2O)c(=O)n1 [Azacitidine] (concentration: 25 µM) | 0.9766 ± 0.0047 | 0.668 ± 0.11 |
| C#C[C@]1(O)CC[C@H]2[C@@H]3CCC4=CCCC[C@@H]4[C@H]3C(=C)C[C@@]21CC [Desogestrel] (concentration: 25 µM) | 0.943 ± 0.018 | 1.03 ± 0.027 |
| N=C(NCCCCCCNC(=N)NC(=N)Nc1ccc(Cl)cc1)NC(=N)Nc1ccc(Cl)cc1 [Chlorhexidine Dihydrochloride] (concentration: 2.5 µM) | 0.986 ± 0.017 | 0.763 ± 0.045 |
| CC(=O)CC(c1ccccc1)c1c(O)c2ccccc2oc1=O (configuration not stated) [Warfarin·Na] (concentration: 25 µM) | 1.04 ± 0.051 | 0.708 ± 0.045 |
| CCCNC(=O)NS(=O)(=O)c1ccc(Cl)cc1 [Chlorpropamide] (concentration: 25 µM) | 1.04 ± 0.021 | 1.02 ± 0.048 |
| C[C@]12CC[C@@H]3c4ccc(OS(=O)(=O)O)cc4CC[C@H]3[C@@H]1CCC2=O [Estropipate] (concentration: 25 µM) | 1.06 ± 0.069 | 0.747 ± 0.21 |
| OC[C@H]1O[C@@H](O[C@@H]2[C@@H](CO)OC(O)(CO)[C@H]2O)[C@H](O)[C@@H](O)[C@H]1O (mixture of isomers) [Lactulose] (concentration: 25 µM) | 0.938 ± 0.046 | 0.56 ± 0.15 |
| Nc1cc(-c2ccncc2)c[nH]c1=O [Amrinone] (concentration: 25 µM) | 0.965 ± 0.031 | 0.256 ± 0.064 |
| S=P(N1CC1)(N1CC1)N1CC1 [Thiotepa] (concentration: 2.5 µM) | 1.248 ± 0.012 | 0.583 ± 0.059 |
| CC(=O)c1ccc(S(=O)(=O)NC(=O)NC2CCCCC2)cc1 [Acetohexamide] (concentration: 25 µM) | 1.02 ± 0.063 | 0.723 ± 0.068 |
| CC(=O)[C@@]1(O)CC[C@H]2[C@@H]3C[C@H](C)C4=CC(=O)C=C[C@]4(C)[C@@]3(F)[C@@H](O)C[C@@]21C [Fluorometholone] (concentration: 25 µM) | 0.914 ± 0.06 | 0.639 ± 0.12 |
| COC(c1ccccc1)(c1ccccc1)[C@H](Oc1nc(C)cc(C)n1)C(=O)O [Ambrisentan] (concentration: 25 µM) | 0.975 ± 0.043 | 0.757 ± 0.088 |
| CO/N=C(\C(=O)N[C@@H]1C(=O)N2C(C(=O)O)=CCS[C@H]12)c1csc(N)n1 [Ceftizoxim·Na] (concentration: 25 µM) | 0.95 ± 0.016 | 1.09 ± 0.073 |
| CCCCCOC(=O)Nc1nc(=O)n([C@@H]2O[C@H](C)[C@@H](O)[C@H]2O)cc1F [Capecitabine] (concentration: 25 µM) | 0.957 ± 0.019 | 1.01 ± 0.091 |
| COc1cc(Cc2cnc(N)nc2N)cc(OC)c1OC [Trimethoprim] (concentration: 25 µM) | 0.969 ± 0.039 | 0.457 ± 0.11 |
| CCOC(=O)O[C@]1(C(=O)OCCl)CC[C@H]2[C@@H]3CCC4=CC(=O)C=C[C@]4(C)[C@H]3[C@@H](O)C[C@@]21C [Loteprednol Etabonate] (concentration: 25 µM) | 0.892 ± 0.027 | 1.08 ± 0.067 |
| C[N+]1(C)[C@@H]2CC[C@H]1C[C@@H](OC(=O)C(O)c1ccccc1)C2 (some centres not stated) [Homatropine Methylbromide] (concentration: 25 µM) | 0.9418 ± 0.0067 | 0.565 ± 0.018 |
